From ChEMBL document CHEMBL3988442, “University of Dundee, Small-Polar-MMV Screening Library” (2021) come the findings set out here.

Out of some 48,000 compounds screened, about 13,000 (27%) showed an effect of 50% or more. The list shows a part of the results.

This test deals with Wolbachia pipientis. Briefly: Anti-Wolbachia Cell-Based Screen. Also on record: scale not given: in the data most compounds retested in dose-response had high values. The test is classed as functional. The settings on record: 5 µM.
Take `Cc1occc1C(=O)N1CCC[C@]2(C[C@@H](OCc3ccncc3)CO2)C1.O=C(O)C(F)(F)F`: the “Percent Effect” value was found to be -11.73%.
With `Cc1cccc(C(=O)NCCNS(=O)(=O)c2cccs2)c1C`, the “Percent Effect” value stood at -10.16%.
On to `CCOCC1CN(c2ncc(F)cn2)Cc2cn(CC)nc21` (stereo not given), for which the “Percent Effect” value stood at -1.494%.
With `Cc1nnc(CN2C[C@H](NC(=O)CC3CCCC3)[C@@H](C3CC3)C2)s1`, the “Percent Effect” value came out at -5.316%.
In the case of `O=C(c1cc(C2CC2)nc2onc(-c3ccccc3)c12)N1CC[C@H](O)C1` it was 6.458%.
On to `CCOCCn1nc(C)cc1C(=O)N1CC[C@@](O)(COC)C(C)(C)C1`, for which the “Percent Effect” value is given as 0.9121%.
For the compound `COc1c(C)cnc(CN2CCCCC2CCN2CCOCC2)c1C` (stereo not given), the “Percent Effect” value is 0.5923%.
With `Cc1ncsc1C(=O)NCc1cccnc1N(C)CCc1ccccn1`, the “Percent Effect” value was 6.517%.
`Cc1cccc(C)c1-n1nnnc1C1(NCc2ccco2)CCCC1`: the “Percent Effect” value turned out to be 75.79%.
With `CS(=O)(=O)N1CCC2(CCCN(c3ncc(F)cn3)C2)C1` (stereo not given), the “Percent Effect” value was 6.577%.
For the compound `CN1CCN(c2cnn(CCn3cccn3)c(=O)c2)CC1`, the “Percent Effect” value is 1.729%.
`O=C(Nc1cccnc1)C1CCN(c2cc(-n3ccnc3)ncn2)CC1`: the “Percent Effect” value is given as 4.084%.
The value for `CNC(=O)COC1COC2(CCN(Cc3cccnc3)CC2)C1.O=C(O)C(F)(F)F` (stereo not given) was 120%.
In the case of `CC1CCCCN1c1nc2c(c(=O)[nH]1)CCN(Cc1ccccc1O)C2` (stereo not given) it was 110.1%; in that of `COC(=O)N1CCc2ccccc2C1C(=O)NCc1ccccn1` (stereo not given), -3.953%; in that of `CSCC(=O)N(C)Cc1noc(-c2ccccc2)n1`, 108.1%.
With `CCN(CC)S(=O)(=O)N1C[C@@H]2CC[C@H](C1)N(Cc1cscn1)C2=O`, the “Percent Effect” value is -30.66%.
For `CCN(C(=O)NCCc1cccc(F)c1F)C(C)CS(C)(=O)=O` (stereo not given), the “Percent Effect” value was 8.569%.
Regarding `CC1(C)C[C@H](CCNC(=O)c2ccncc2)c2ccccc2O1`, the “Percent Effect” value is on record as 152.5%.
With `Cc1ccc(NCc2cn3c(n2)CN(Cc2ccc(C)o2)CC3)nn1.O=C(O)C(F)(F)F.O=C(O)C(F)(F)F`, the “Percent Effect” value was -14.5%.
For the compound `Cc1cc(C)n(CC2CN(Cc3nc4ccccc4s3)CCO2)n1` (stereo not given), the “Percent Effect” value is on record as 100.5%.
The value for `Cc1ccc(C(=O)N2C[C@H]3CC[C@@H]2CN(S(=O)(=O)N(C)C)C3)c(O)c1` was -19.11%; that for `CCN(Cc1cccc(C(N)=O)c1)c1ccccc1` was 7.168%.
On to `COCCN1CCOCC12CCN(Cc1ccn(C)n1)CC2.O=C(O)C(F)(F)F.O=C(O)C(F)(F)F`, for which the “Percent Effect” value is -14.13%.
In the case of `O=C(CCN1C[C@@H]2CC[C@H]1C2)N1CCN(c2cccc(Cl)c2)C(=O)C1`, the “Percent Effect” value is given as 108.3%.
In the case of `CN(C)CC1(O)CCCN(C(=O)Cn2nc3ccccc3n2)CC1` (stereo not given) it was -26.73%; in that of `CCc1ccc(CNc2ccccc2CN2CCC(O)CC2)o1`, -8.641%.
In the case of `Cc1ccc(-c2csc(N)c2C#N)cc1`, the “Percent Effect” value was found to be -4.785%.
With `Cc1nccn1C1CCCN(C(=O)c2ccc3cc[nH]c3c2)C1` (stereo not given), the “Percent Effect” value is 104%.
The value for `CC(C)Nc1ccc2nc(C3CCN(C(C)C)CC3)nn2c1.O=C(O)C(F)(F)F` was 7.625%; that for `Cc1ccc(CN(CCCN2CCOCC2)Cc2cnn(C)c2)o1.O=C(O)CC(O)(CC(=O)O)C(=O)O` was 97.82%; that for `O=C(c1ccccn1)N1Cc2nccn2CC(COc2cccnc2)C1` (stereo not given) was -5.974%.
As to `O=C(c1cccnc1O)N1CCCC2(C=Cc3ccccc3O2)CC1` (stereo not given), the “Percent Effect” value is on record as 2.5%.
As to `O=C(NCc1nncn1C1CC1)c1ccc(F)c(COCC2CC2)c1`, the “Percent Effect” value was -29.13%.
In the case of `FC(F)(F)c1ccc(-n2ccnc2-c2cc3n(n2)CCNC3)cn1`, the “Percent Effect” value is given as 0.08182%.
Consider `COc1ccc(-c2nnc(CN3CCNC(=O)C3)o2)cc1`, for which the “Percent Effect” value was -34.6%.
As to `O=C(NC1CCCC1)NC1CCC(C(=O)N2CCSCC2)CC1` (stereo not given), the “Percent Effect” value was 9.425%.
In the case of `CN(Cc1nncn1C)C(=O)c1cc(COc2ccccc2F)[nH]n1` it was -12.02%; in that of `Cc1ccc(NC2CCN(C(=O)c3sccc3C3CC3)CC2)nn1`, 97.28%; in that of `CN(C1CCN(c2ccccn2)CC1)S(=O)(=O)N1CCOCC1`, 4.035%.
Take `CCc1ncnc2c1CCN(C(=O)c1ccncc1F)CC2.O=C(O)C(F)(F)F`: the “Percent Effect” value is 6.56%.
Consider `CCc1c(C)nc2ccccc2c1N1CCC(C(=O)NC)CC1`, for which the “Percent Effect” value amounted to -7.875%.
Turning to `Cc1n[nH]c(C)c1CCNC(=O)Nc1ccc(S(C)(=O)=O)cc1`, the “Percent Effect” value was 3.499%.
On to `Cc1cccc(CN2CCc3ncnc(C)c3CC2)n1.O=C(O)C(F)(F)F`, for which the “Percent Effect” value is listed as -2.689%.
Consider `Cc1c(C2CCCN(C(=O)Cc3ccccn3)C2)n2c(nc1=O)CCC2.Cl` (stereo not given), for which the “Percent Effect” value is -12.52%.
In the case of `CCn1cc2c(n1)C(COCC1CC1)CN(c1ccc(C)nn1)C2` (stereo not given) it was 10.52%; in that of `Cc1ccc(C(=O)N2CCC3(CC2)CN(CCN(C)C)C(=O)O3)c(F)c1`, 62.77%.
With `COc1nccnc1N1CCC2(CCCN(C(C)C)C2=O)C1` (stereo not given), the “Percent Effect” value is on record as -3.964%.
Consider `Cc1c[nH]c(C2CCCN(C(=O)CCc3c(C)n[nH]c3C)C2)n1` (stereo not given), for which the “Percent Effect” value stood at 139.5%.
In the case of `COCCNC(=O)[C@H]1CN(c2ncccn2)C[C@H]2OCC[C@@H]12` it was -34.97%; in that of `CCNC(=O)Cc1ccc(NC(=O)NC(CC)c2ccncc2)cc1` (stereo not given), 3.124%.
With `CCN(Cc1cnn(C)c1)C(=O)c1cc2ccccc2c(=O)[nH]1`, the “Percent Effect” value was 2.375%.
In the case of `CCc1cc(NC(=O)C2CCCN(C(=O)c3ccncc3)C2)[nH]n1` (stereo not given), the “Percent Effect” value was 100.1%.
On to `Cc1ncc(CNCC(=O)NC2CCCCC2)n1-c1ccccc1`, for which the “Percent Effect” value is on record as -6.194%.
Take `O=C(Nc1c(N2CCCC2)cccc1N1CCCC1)c1cnccn1`: the “Percent Effect” value is on record as -1.067%.
In the case of `Cc1nc(CN2CCOCC3(CCN(c4cccnc4)CC3)C2)cs1.O=C(O)C(F)(F)F.O=C(O)C(F)(F)F` it was 4.008%.
Regarding `CCc1nc2n(n1)CC(NCC(=O)Nc1nccs1)CC2` (stereo not given), the “Percent Effect” value came to -6.343%.
Regarding `COCC1CN(C(=O)Nc2cc(-n3cccc3)ccc2F)CCO1` (stereo not given), the “Percent Effect” value is 0.4358%.
Consider `c1cc(-c2c[nH]c([C@@H]3COCCN3C3CCOCC3)n2)ccn1`, for which the “Percent Effect” value was found to be -2.86%.
Take `CNC(=O)NC(=O)C(C)Nc1ccccc1OCCOC` (stereo not given): the “Percent Effect” value is recorded as -4.777%.
With `CC(C)c1nc2n(n1)CC(NCc1nc(-c3cccnc3)no1)CC2` (stereo not given), the “Percent Effect” value is reported as -4.778%.
As to `COc1ccc(CNC(=O)CCN2CCOC(C(F)(F)F)C2)cc1` (stereo not given), the “Percent Effect” value is recorded as -3.399%.
Regarding `Cc1ccc(-c2nc(CN(Cc3ccco3)C3CCS(=O)(=O)C3)cs2)o1` (stereo not given), the “Percent Effect” value was found to be 9.055%.
As for `COCCc1noc(CNC2CCc3nc(C(C)C)nn3C2)n1` (stereo not given), the “Percent Effect” value is given as -13.08%.
`NC(=O)CCCNC(=O)CCc1cc(Br)cs1`: the “Percent Effect” value was 8.374%.
In the case of `CNC(=O)c1csc(-c2cccnc2)n1` it was 130%; in that of `CCCNCC1(O)CCCN(Cc2cccc(C)c2)C1=O` (stereo not given), 20.78%.
As for `CC1CCCN(S(=O)(=O)N2CCOC3(CCCC3)C2)C1` (stereo not given), the “Percent Effect” value is 2.449%.
The value for `Cc1cc(C(=O)N2CCN(c3nc4c(C)cccc4s3)CC2)no1` was 128.5%; that for `Cn1ccnc1CCNS(=O)(=O)Cc1cccc(C#N)c1` was 3.021%.
With `Cc1nc(C)c(C(=O)N2CCc3nnc(C4CCCCN4C)n3CC2)o1` (stereo not given), the “Percent Effect” value was 112.5%.
In the case of `Cc1ccc(C(=O)N(Cc2cccnc2)C[C@@H]2CCC(=O)N2)s1` it was 6.518%; in that of `O=C(c1n[nH]c(=O)c2ccccc12)N1CCC(O)(CN2CCOCC2)C1` (stereo not given), 88.42%.
Turning to `Cc1cnc(CCNC(=O)NCCc2ccc(O)cc2)s1`, the “Percent Effect” value came to 116.1%.
In the case of `Fc1cc(CNCCn2cccn2)ccc1-n1cncn1`, the “Percent Effect” value came out at -7.055%.
For the compound `O=C(CC1CC1)N1CCC2(CCCN(CCOc3ccccc3)C2)C1.O=C(O)C(F)(F)F` (stereo not given), the “Percent Effect” value was 117.3%.
Take `CC(C)OCCOCc1cccc(NC(=O)NCc2cnn(C)c2)c1`: the “Percent Effect” value was 2.629%.
As to `COCCNC(=O)c1cccnc1Oc1ccc(Cl)cc1`, the “Percent Effect” value turned out to be 115.3%.
In the case of `CNc1nc(C)c(C(=O)N2CCCCC2CCc2ccccc2)s1` (stereo not given), the “Percent Effect” value worked out at -0.1409%.
In the case of `CCNC(=O)N1CCC2(CC1)CCn1c(-c3ccccc3)cnc12`, the “Percent Effect” value was -10.02%.
`CC(=O)N1CCc2ccc(S(=O)(=O)N3CCCCC3C)cc21` (stereo not given): the “Percent Effect” value is listed as -39.69%.
In the case of `Cc1nc(C2CCN(C(=O)c3ccc(=O)n(C)c3)CC2)c2sccn12`, the “Percent Effect” value came out at -4.246%.
`Cc1ccc(C(=O)N2CCC(c3nccn3C(C)C)CC2)c(=O)[nH]1`: the “Percent Effect” value is listed as 4.246%.
The value for `O=C1CC2(CCN(C(=O)c3ccccc3)C2)Nc2ccccc2N1` (stereo not given) was 106.1%; that for `O=C1CC2(CCCC2)C(=O)N1CC(O)COCc1ccccc1F` (stereo not given) was -41.58%.
With `Cc1nc(CN2CCCC(CCc3ccccc3C)C2)c[nH]1` (stereo not given), the “Percent Effect” value is 4.75%.
As for `CC(C)(C)OC(=O)NCC1CCCCN1Cc1cccc(C(N)=O)c1` (stereo not given), the “Percent Effect” value is recorded as -2.516%.
As for `Cc1c(C(=O)N2CCC2(C)C)nnn1-c1cccc2cnccc12`, the “Percent Effect” value was 16.96%.
The value for `CSc1ccc(NC(=O)NCc2nncn2C2CC2)cc1F` was 6.164%; that for `CCn1cnnc1C1CCN(C(=O)COc2ccccc2OC)CC1` was 7.042%; that for `CN(C)C(=O)[C@@H]1CCO[C@@H]2CCN(CCc3ccccc3)C[C@@H]21.O=C(O)C(F)(F)F` was 0.9995%.
Consider `Cc1noc(C)c1CN(Cc1ccccc1)C(C)C`, for which the “Percent Effect” value was -1.884%.
With `Cc1c(CN2CCCC(C(=O)CCc3ccccc3)C2)cc(C#N)n1C` (stereo not given), the “Percent Effect” value is on record as 16.56%.
For the compound `COc1ccc(CN(C)[C@@H]2CN(C(=O)c3cccn3C)C[C@H]2O)cc1`, the “Percent Effect” value was 98.88%.
On to `O=C(c1ccnnc1)N1CC[C@H]2[C@H]1CCN2S(=O)(=O)C1CC1`, for which the “Percent Effect” value is reported as -8.086%.
Take `COc1ccc(CNC(=O)NCc2c(C)cc(C)[nH]c2=O)cc1`: the “Percent Effect” value was determined as -8.384%.
Regarding `CCCn1nc2c(cc1=O)CN(Cc1ncc(C(C)(C)C)o1)CC2`, the “Percent Effect” value is 7.183%.
For the compound `O=C(NCC1CCCCO1)c1cc(Cn2cnc3ccccc32)[nH]n1` (stereo not given), the “Percent Effect” value is reported as -5.339%.
Regarding `CC1CCN(C(=O)c2cn(-c3cc(N4CCSCC4)ncn3)cn2)CC1`, the “Percent Effect” value was 12.42%.
Regarding `CNC(=O)C1(Cc2cc(C(C)C)no2)CCN(Cc2cccnc2)C1` (stereo not given), the “Percent Effect” value came out at 113.2%.
As for `Cc1ccc(C(=O)Nc2cccc3c2C(=O)NC3)c(C)n1`, the “Percent Effect” value amounted to -2.739%.
`Cc1nc(N2CCN(C)CC2)ncc1C(=O)N1CCCCC1`: the “Percent Effect” value is given as 123.3%.
`CCN(Cc1cccc(F)c1)Cn1nc(C)c2c(C)onc2c1=O`: the “Percent Effect” value was determined as 123.6%.
On to `CCCS(=O)(=O)NC1CCc2c(ccc(=O)n2CC2CC2)C1` (stereo not given), for which the “Percent Effect” value was -27.38%.
The value for `Cc1noc(C)c1S(=O)(=O)N(C)Cc1nn(C)c(Cl)c1Cl` was -15.6%.
As for `CCN1CCOC(CNCc2ccccc2OCc2ccccn2)C1` (stereo not given), the “Percent Effect” value stood at 9.704%.
Take `CN(C)c1ccc(CCNC(=O)C2CCC(=O)N(C3CCCC3)C2)cc1` (stereo not given): the “Percent Effect” value is -1.429%.
Consider `O=C(CNc1cc2c(cc1Cl)OCCCO2)NCc1ccc(F)cc1`, for which the “Percent Effect” value is 5.92%.
For `O=C(O)C(F)(F)F.O=C(c1ccco1)N1C[C@@H]2CCN(c3cccnc3)C[C@@H]2C1`, the “Percent Effect” value is 15.12%.
In the case of `COc1cccc(NC(=O)NCC(O)c2ccc(F)cc2F)c1` (stereo not given), the “Percent Effect” value came out at 109.6%.
